3CLpro inhibitor = SARS-CoV 3CLpro protease inhibition; recombinant SARS-CoV 3CLpro, quenched FRET peptide cleavage; P0C6X7; actives 0.14% (n = 290,000); inhibition, % at 6 µM; in the data active = inhibition above about 12%
VHR inh abs = inhibitors of human VHR1 phosphatase (DUSP3); actives 0.52% (n = 290,000); inhibition, % at 13.3 µM; AID 1654; recombinant VHR phosphatase, pNPP absorbance; P51452; in the data active = inhibition above about 50%
Target sequence (P51452 whole entry, looked up): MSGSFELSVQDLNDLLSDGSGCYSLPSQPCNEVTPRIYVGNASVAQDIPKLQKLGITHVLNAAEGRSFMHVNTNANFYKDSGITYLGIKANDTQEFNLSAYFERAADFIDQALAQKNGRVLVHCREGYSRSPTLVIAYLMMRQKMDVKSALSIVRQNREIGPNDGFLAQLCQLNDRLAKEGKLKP
Mtb hypoxia rep = Mtb hypoxia fluorescent reporter inhibition; M. tuberculosis hypoxia-regulated fluorescent reporter, fluorescence; fluorescence inhibition, % (no concentration beside the values); actives 0.1% (n = 300,000); in the data active = fluorescence inhibition mostly above about 23%, no sharp cut-off; inactive = mostly below about 17%
CCHF vOTU inh = CCHFV vOTU protease inhibition. Pep-AMC fluorescence. inhibition, % at 11.5 µM. actives 0.55% (n = 370,000); in the data active = inhibition above about 30%
SSB-PriA inh = K. pneumoniae PriA-SSBct interaction inhibition; actives 0.6% (n = 430,000); AlphaScreen SSBct-PriA binding, biotinylated peptide; inhibition, % at 33 µM; in the data active = inhibition mostly above about 37%, no sharp cut-off; inactive = mostly below about 20%
Numbers stand for hits; - = inactive; . = no result given; ! = a repeat was not active. Only some compounds are listed: those with a hit (about 1.3% of all), similar ones and a draw of the others.

SMILES | 3CLpro inhibitor | VHR inh abs | Mtb hypoxia rep | CCHF vOTU inh | SSB-PriA inh
COc1ccccc1N1COc2ccc3c(=O)c(-c4ccccc4)coc3c2C1 | . | . | . | . | 32.0
Cc1ccc2c(C)c(C(=O)N(Cc3ccc(N(C)C)cc3)C3CCS(=O)(=O)C3)oc2c1 (stereo not given) | - | - | - | - | 39
CC(C)Oc1ccc(C(=O)N2CCN(Cc3nc(C4CC4)cs3)CC2)cc1 | . | . | . | . | -
Cc1cc(C(=O)Nc2nc(-c3ccccn3)cs2)no1 | . | . | . | . | 75
CN(C)CCCN(C(=O)c1ccc(S(=O)(=O)N(C)Cc2ccccc2)cc1)c1nc2cc3c(cc2s1)OCO3 | - | - | - | - | 40!
O=C(Cn1c(=O)cnc2ccccc21)Nc1cccc(S(=O)(=O)N2CCOCC2)c1 | . | . | 28 | - | -
CCOC(=O)C1=C(C)N(CCCCCC(=O)O)C(=O)NC1c1ccc([N+](=O)[O-])cc1 (stereo not given) | - | 52 | - | - | -
CCOC(=O)c1c(NC(=O)c2cc(-c3cccc(O)c3)on2)sc(C(C)=O)c1C | - | - | - | - | -
Cc1cc(C)[n+]2[nH]c(N)c(N=Nc3ccccc3)c2n1 | - | . | 50 | - | .
Cc1nnc(N2C(=O)C(=O)C(=C(O)c3ccc4c(c3)CC(C)O4)C2c2ccccc2)s1 (stereo not given) | . | . | . | . | -
Nc1ccc(S(=O)(=O)NC2=NCCCCC2)cc1N | - | - | - | - | -
COc1ccc(CN2CCN(C(C)C(=O)N(C)Cc3cccc(F)c3)CC2)cc1OC (stereo not given) | - | - | - | - | 52
O=[N+]([O-])c1cc2c(cc1C=Nn1c(-c3ccccn3)n[nH]c1=S)OCO2 | . | . | - | . | 99
CC(=O)c1cccc(Nc2nc(-c3ccccc3)nc3ccccc23)c1 | - | - | - | - | -
Cc1ccc(N2CC(C(=O)NC3CC3)CC2=O)cc1 (stereo not given) | - | 52.9 | - | - | -
COc1cccc(C(=O)C[n+]2ccccc2C=NO)c1 | . | . | - | . | -
O=[N+]([O-])c1cc(F)cc2cccnc12 | . | . | . | . | 55
O=C(NCCn1nc(-c2cccs2)n(C2CC2)c1=O)c1cc2ccccc2o1 | . | . | . | . | -
CCN(c1ccccc1)S(=O)(=O)c1ccc(C(=O)N(CCCN(C)C)c2nc3c(C)cccc3s2)cc1 | - | - | - | - | 36!
CCOC(=O)C(N=Nc1ccc(C(=O)O)cc1[N+](=O)[O-])=C(C)O | . | . | . | . | -
c1cnc2c(c1)ccc1ncccc12 | - | - | - | - | -
O=c1cc(-c2ccccc2)[nH]n1-c1nc2ccccc2[nH]1 | - | - | - | - | 69
CCc1cccc(NC(=S)Nc2cccc3ccccc23)c1 | - | - | - | - | 38
O=C(Nc1nnc(Cc2cccs2)o1)c1ccc(Cl)s1 | . | . | . | . | 35
CN(CCc1cnn(C)c1)Cc1cn(C)nc1-c1ccc2c(c1)OCCO2 | - | 52 | - | - | -
SMILES | 3CLpro inhibitor | VHR inh abs | Mtb hypoxia rep | CCHF vOTU inh | SSB-PriA inh
CCn1ccc(C(=O)Nc2nc(-c3ccccn3)cs2)n1 | . | . | . | . | 95
Cc1ccc2c(COC(=O)c3ccccc3Br)cc(=O)oc2c1 | - | 60 | - | - | -
COc1ccc(N2C(=O)[C@@H]3[C@H](C2=O)[C@H]2c4ccccc4C=CN2[C@@H]3C(=O)Nc2ccccc2)cc1 | - | - | - | - | -
N#CC1=C2N=C(N)c3c(sc4c3CCCCC4)N2C2=C(C(=O)CCC2)C1c1ccccc1 (stereo not given) | - | - | - | - | 44.0
Cc1cccc(CC(=O)Nc2ccc3c(c2)CN(C(=O)c2ccccc2)CC3)c1 | . | . | . | . | -
COc1ccc(NC2=C(c3ccc(OC)cc3)C(=O)c3ccccc32)cc1 | - | - | - | - | -
CC(C)CCn1c(=O)c2ccccc2n2c(CCl)nnc12 | - | - | 36 | - | -
COc1ccc(-n2nc(C(=O)NCC(=O)NC3CCCC(C)C3C)c3ccccc3c2=O)c(OC)c1 (stereo not given) | - | - | 35 | - | -
COC(=O)C1CC(Oc2ccccc2F)CN1C(=O)c1cnccn1 (stereo not given) | . | . | . | . | -
c1ccc(-c2nc(NCC3CCCO3)c3ccccc3n2)nc1 (stereo not given) | - | - | - | - | 89
CCn1ccc(C(=O)Nc2ccc3nc(SC)sc3c2)n1 | . | . | . | . | -
c1ccc(Oc2nc(-c3ccccn3)nnc2-c2ccccc2)cc1 | . | . | . | . | 103
CCOC(=O)N1CCC(NC(=O)c2cc(COc3ccccc3SC)on2)CC1 | - | 53 | - | - | -
Cc1cc2nc(C)n(CCCN)c2cc1C | - | 51 | - | - | -
COc1cccc(C=NN2C(=O)CSC2=S)c1O | . | . | - | . | -
O=C(Nc1ccc2c(c1)Cc1ccccc1-2)c1ccc(-n2cncn2)nn1 | . | . | . | . | -
CCc1ccc(Nc2n[n+](-c3ccccc3)c(-c3ccc(SC)cc3)s2)cc1 | - | - | - | - | 66.2
COc1cccc(C(=O)N(CCCn2ccnc2)c2nc3ccc(C)cc3s2)c1OC | . | . | . | . | -
Cc1cc(C)c(C(=O)N2CCCC(Nc3ccc(C)c(C)c3)C2)o1 (stereo not given) | - | 53 | - | - | -
COc1ccc(OCC(=O)NC(=S)Nc2ccc(N3CCOCC3)c(Cl)c2)cc1 | - | - | 38 | . | -
COc1ccc(OC)c(/C=N\NC(=O)c2cccc(I)c2)c1 | . | . | . | . | -
COc1cccc(NC(=O)c2cccnc2)c1 | - | - | . | - | -
N/C(=N\OC(=O)c1ccccc1F)c1cccc([N+](=O)[O-])c1 | - | 51 | . | - | .
COc1cc(CNc2ccc3[nH]c(=O)[nH]c3c2)ccc1OCc1ccccc1 | - | - | - | - | 41
COc1ccc(CNC(=O)CC(C)S(=O)(=O)c2ccc3c(c2)NC(=O)CO3)cc1 (stereo not given) | - | - | - | - | -
SMILES | 3CLpro inhibitor | VHR inh abs | Mtb hypoxia rep | CCHF vOTU inh | SSB-PriA inh
O=C(CC12CC3CC(CC(C3)C1)C2)Nc1nnc(-c2ccc(F)cc2)s1 | . | . | . | . | -
Cc1c(N(C)S(=O)(=O)c2cc(C(=O)N3CCCC3)ccc2Cl)c(=O)n(-c2ccccc2)n1C | - | 53 | - | - | -
Cc1nc2c(SCC(=O)NCC3CCCO3)nnc(-c3ccccc3)c2s1 (stereo not given) | . | . | . | . | -
COc1cc(C(=O)Nc2nsc(-c3ccccc3)n2)cc(OC)c1OC | . | . | . | . | -
O=C(COc1cccc2c1CCN(Cc1ccccc1F)C2=O)N1CCOCC1 | - | - | - | . | .
CC(NC(=O)c1cccs1)C(=O)Nc1nc(-c2ccccn2)cs1 (stereo not given) | . | . | . | . | 103
C[C@H](NC(=O)c1cc2c(cn1)[nH]c1ccccc12)C(=O)O | - | 57 | . | - | -
COc1ccc(NC2CCCN(C(=O)c3oc(C)cc3C)C2)cc1OC (stereo not given) | - | - | - | - | -
O=C(CSc1ncccn1)Nc1cc(Cl)ccc1[N+](=O)[O-] | - | - | - | - | -
Cc1nc2ccc(OC(=O)c3ccccc3)cc2s1 | - | - | - | - | -
Clc1ccc(NNc2ccnc3cc(Cl)ccc23)cc1 | - | - | . | - | 76.2
Cc1ccc(OCC(=O)N[C@@H](C)c2ccccc2)c(C)c1 | . | . | . | . | -
COc1cc(/C=C2\SC(N)=NC2=O)ccc1OCC(=O)Nc1ccccc1C | . | . | 57 | - | .
COc1cc(/C=C2/C(=O)N(c3ccc(C)c(C)c3)N=C2C)cc([N+](=O)[O-])c1O | - | - | - | - | -
COc1ccc(OC)c2sc(N(CCCN(C)C)C(=O)c3ccc(S(=O)(=O)N4CCc5ccccc5C4)cc3)nc12 | . | . | . | . | -
COc1ccc(/C=C2\SC(=S)N(CCC(=O)Nc3ccc(C(=O)O)cc3)C2=O)cc1OC | - | 57 | - | . | -
O=C(Nc1nc(-c2ccccn2)cs1)c1ccccc1 | . | . | . | . | 101
Cc1ccc(S(=O)(=O)N2C(c3ccc(Cl)c(Cl)c3)CC=C(C(=O)O)C2c2ccccc2)cc1 (stereo not given) | . | . | - | . | .
